High-throughput results deposited in PubChem by National Center for Advancing Translational Sciences (NCATS).
Hits are enriched below; roughly 5.8% of the tested compounds scored in any of these assays.
uPA generation: cell surface uPA generation inhibition | cell surface uPA generation assay, qHTS | Potency, µM (highest dose often 38.3 µM), actives largely listed as inhibitors | actives 0.31% (n = 330,000) | AID 540303; active = well fitted inhibition curve with a large enough effect; inconclusive = small, poorly fitted or top-dose-only effect; inactive = no such curve, though single readings can be large or run the other way; tested in mouse RAW 264.7 cells; also: nearly all actives have a fitted effect of over 55% in size
TRPV1 potentiator: enhances activation of the human vanilloid receptor TRPV1. actives 0.02% (n = 320,000). potentiation, % at 8.33 µM. AID 540277. TRPV1-expressing cells, Fluo-8 calcium influx, capsaicin EC20 potentiation. Q8NER1; in the data active = potentiation above about 80%; inconclusive = between about 30% and that limit
Target sequence (Q8NER1 whole entry, looked up): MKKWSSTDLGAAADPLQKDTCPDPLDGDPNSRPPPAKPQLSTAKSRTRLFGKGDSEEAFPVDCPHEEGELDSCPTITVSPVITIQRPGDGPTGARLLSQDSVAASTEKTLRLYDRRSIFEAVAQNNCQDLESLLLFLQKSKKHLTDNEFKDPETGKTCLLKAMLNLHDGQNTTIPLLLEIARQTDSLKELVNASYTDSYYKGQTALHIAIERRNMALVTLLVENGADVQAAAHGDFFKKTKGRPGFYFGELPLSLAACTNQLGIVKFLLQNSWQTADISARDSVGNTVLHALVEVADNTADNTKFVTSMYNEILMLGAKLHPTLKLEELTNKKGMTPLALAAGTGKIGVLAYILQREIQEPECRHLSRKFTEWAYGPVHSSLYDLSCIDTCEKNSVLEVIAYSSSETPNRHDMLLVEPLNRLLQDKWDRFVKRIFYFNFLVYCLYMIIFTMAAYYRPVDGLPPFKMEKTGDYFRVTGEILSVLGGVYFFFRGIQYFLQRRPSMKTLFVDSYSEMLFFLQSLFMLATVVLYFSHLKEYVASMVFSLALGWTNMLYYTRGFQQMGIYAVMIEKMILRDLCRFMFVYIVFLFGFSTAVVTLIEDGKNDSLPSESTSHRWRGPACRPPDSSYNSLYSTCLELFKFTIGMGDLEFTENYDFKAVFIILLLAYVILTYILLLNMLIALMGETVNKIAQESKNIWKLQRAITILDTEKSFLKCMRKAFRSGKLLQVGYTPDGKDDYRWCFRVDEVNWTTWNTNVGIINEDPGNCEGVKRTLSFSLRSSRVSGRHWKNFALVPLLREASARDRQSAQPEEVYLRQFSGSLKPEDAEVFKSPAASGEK
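Fluo-8 calcium influx in TRPV1-expressing cells, kinetic read (ex 480/em 520 nm). Compound added and read 3 min for agonist activity, followed by capsaicin at EC20 final and 2 min further read for enhancement.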
RORgamma inh: inhibitors of mouse ROR gamma transcriptional activity; P51450; Potency, µM (highest dose often 53.6 µM), hits mostly inhibitors; actives 5.4% (n = 310,000); Drosophila S2 Gal4-RORgamma UAS-luciferase reporter, 20 h; AID 2551; also: nearly all actives have a fitted effect of over 60% in size
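Stable Schneider cell line, Gal4 DNA-binding domain fused to ROR gamma, UAS-luciferase. Cmpd 1 hr RT → CuSO4 700 uM final → 20 hr RT → luciferase reagent 10 min → luminescence.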
VP16 counter: inhibits Gal4-VP16 luciferase reporter, ROR gamma counter-screen; Drosophila S2 Gal4-VP16 UAS-luciferase, luminescence, 20 h; Potency, µM (highest dose often 53.6 µM), actives largely listed as inhibitors; actives 3.5% (n = 310,000);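 also: Gal4-VP16 expression switched on by copper sulfate through the metallothionein promoter; nearly all actives have a fitted effect of over 50% in size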
TRPV1 agonist: activates the human vanilloid receptor TRPV1 | AID 540275 | activation, % at 8.33 µM | Q8NER1 | actives 0.19% (n = 320,000) | TRPV1-expressing cells, Fluo-8 calcium influx, agonist mode; in the data active = activation above about 80%; inconclusive = between about 30% and that limit
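Fluo-8 calcium influx in TRPV1-expressing cells, kinetic read (ex 480/em 520 nm). Compound added and read 3 min for agonist activity, followed by capsaicin at EC20 final and 2 min further read for enhancement.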
Each line names hits and unclear results; the compound was inactive in the other large screens. Unless noted, calls follow the shape of the dose curve; as a rule, active = well fitted curve in the direction sought with a large enough effect; inconclusive = small, poorly fitted or top-dose-only effect, or another doubt; inactive = no such curve, though single readings can be large; an effect the other way counts as inactive or inconclusive.

CCOc1ccc(S(=O)(=O)N2CCC(C(=O)OC(C)C(=O)N(C)C3CCCCC3)CC2)cc1 (stereo not drawn)	none
COc1ccc2cc(C(=O)C3CCCN(Cc4ccccn4)C3)ccc2c1 (stereo not drawn)	RORgamma inh 3.2µM, VP16 counter inconclusive
O=C(CCCOc1ccc(Cl)cc1)N1CCOCC1	none (no result: TRPV1 potentiator, TRPV1 agonist)
O=C1c2cccc3c([N+](=O)[O-])ccc(c23)C(=O)N1O	uPA generation inconclusive, RORgamma inh inconclusive, VP16 counter 13µM
CCN(CC)S(=O)(=O)c1cc(NC(=O)CNc2c(C)n(C)n(-c3ccccc3)c2=O)ccc1C	none
CCCNC(=S)Nc1ccc(Cl)cc1Cl	RORgamma inh 11.2µM, VP16 counter inconclusive
O=[N+]([O-])c1cc(Br)cc(/C=N/n2cnnc2)c1O	none
CNC(=S)NNc1ccccc1[N+](=O)[O-]	RORgamma inh 15.8µM
O=C(NCc1ccncc1)c1ccc(NS(=O)(=O)c2ccccc2)cc1	none (no result: TRPV1 potentiator, RORgamma inh, VP16 counter, TRPV1 agonist)
CCOCCCNC(=S)N1CCCN(c2nc3c(C)c(C)ccc3cc2C#N)CC1	none
CC1CCCC(n2c(=S)[nH]c3ccccc3c2=O)C1C (stereo not drawn)	RORgamma inh 0.28µM, VP16 counter 0.63µM (no result: uPA generation)
COc1ccc(C(=O)Nc2ccccc2N2CCOCC2)cc1Br	RORgamma inh 18µM
Cc1cc(SCC(=O)NCCC2=CCCCC2)nc2ccccc12	RORgamma inh inconclusive, VP16 counter 6.3µM, TRPV1 agonist inconclusive
CCN(C(=O)COC(=O)c1ccc2c(c1)OCO2)c1ccc(F)cc1	none (no result: TRPV1 potentiator, RORgamma inh, VP16 counter, TRPV1 agonist)
S=c1[nH]c(-c2ccccc2)cn1/N=C/c1ccccc1Br	RORgamma inh 1µM, VP16 counter inconclusive
COCCNc1nnc(SC(C)C(=O)Nc2ccc(-c3nc4ccc(C)cc4s3)cc2)s1 (stereo not drawn)	VP16 counter inconclusive
Cc1c(NC(=S)N/N=C/c2ccc(Br)cc2)c(=O)n(-c2ccccc2)n1C	RORgamma inh inconclusive, VP16 counter inconclusive
Cc1ccc(OCc2ccc(C(=O)Nc3nc4ccccc4n3Cc3ccccc3)o2)c([N+](=O)[O-])c1	RORgamma inh inconclusive, VP16 counter 0.32µM
COc1cccc(C(=O)NC(=S)N2CCN(c3ccc(C(F)(F)F)cc3[N+](=O)[O-])CC2)c1	RORgamma inh 0.56µM, VP16 counter 0.63µM
CCOC(=O)C(NCc1ccc(F)cc1)(NC(=O)c1ccccc1)C(F)(F)F (stereo not drawn)	none
C/C(=C\CNc1ncnc2c1ncn2[C@@H]1O[C@H](CO)[C@@H](O)[C@H]1O)CO	none (no result: uPA generation, TRPV1 potentiator, TRPV1 agonist)
Cc1ccc(OCCC(=O)OCC(=O)Nc2ccc(C)cc2Cl)cc1	none (no result: RORgamma inh, VP16 counter)
Nc1nnc(CC(=O)N/N=C/c2cc([N+](=O)[O-])cc(Br)c2O)s1	none
C[n+]1c2n(c3ccccc31)N=C(c1cc(C(C)(C)C)c(O)c(C(C)(C)C)c1)CS2	RORgamma inh inconclusive, VP16 counter 7.9µM
COc1ccc(-n2c(C)nc3cc(C(=O)N4CCOCC4)ccc32)cc1	RORgamma inh 2µM
COc1cc(CCNC(C)=O)c(C(=O)/C=C/c2cccc(OC)c2OC)cc1OC	RORgamma inh inconclusive (no result: uPA generation, TRPV1 potentiator, TRPV1 agonist)
COc1ccc(NC(=O)c2ccc3ncsc3c2)cc1	TRPV1 agonist 91.8
COc1ccc(-c2[nH]n(-c3ccc([N+](=O)[O-])cc3)c(=O)c2C=NCCN2CCNCC2)cc1	RORgamma inh 14µM, VP16 counter inconclusive (no result: uPA generation)
CC[C@@H]1Cn2c(c3nc(-c4ccccc4)nc-3n(C)c2=O)N1	none (no result: uPA generation, TRPV1 potentiator, TRPV1 agonist)
CCOc1ccc(NC(=S)NN(C)C(=S)Nc2ccc(OCC)cc2)cc1	RORgamma inh 7.94µM, VP16 counter inconclusive
COc1ccccc1C(=O)NCCC(=O)Nc1cccc(C)n1	none
CCC(C)c1ccc(OCCn2cc(/C=N/NC(=O)CSc3nnc(C)s3)c3ccccc32)cc1 (stereo not drawn)	RORgamma inh inconclusive, VP16 counter 22µM
Cc1nc2ccccc2c(=O)n1NC(=O)Cc1ccc([N+](=O)[O-])cc1	none
CCOc1ccc(CCN2CN(CC)CNC2=S)cc1OCC	RORgamma inh 13µM, VP16 counter inconclusive
Cc1ccc(Nc2nc(CSc3n[nH]c(N)n3)cs2)cc1	uPA generation inconclusive, RORgamma inh 13µM
COc1ccc(NC(=O)N2CCCC3(CCN(C(=O)c4c(C)noc4C)CC3)C2)cc1	none (no result: uPA generation, TRPV1 potentiator, TRPV1 agonist)
O=C1C2CCCCC2C(=O)N1c1ccc(S(=O)(=O)Nc2ncccn2)cc1 (stereo not drawn)	none
CCn1c(COc2ccc(C(C)C)cc2)nnc1SCC(=O)Nc1nccs1	RORgamma inh 11µM, VP16 counter inconclusive
Cc1ccccc1NC(=S)NC(NC(=O)COc1ccccc1)C(Cl)(Cl)Cl (stereo not drawn)	RORgamma inh inconclusive
O=C1/C(=C/c2cccnc2)CCC/C1=C\c1cccnc1	uPA generation 8.91µM, RORgamma inh 1.26µM, VP16 counter 2.51µM
COc1ccc(Cl)cc1NC(=S)NCc1ccco1	RORgamma inh 18µM, VP16 counter inconclusive (no result: uPA generation)
Cc1c(CC(C)(C)C(=O)O)n(Cc2ccc(Cl)cc2)c2ccc(F)cc12	none (no result: uPA generation, TRPV1 potentiator, TRPV1 agonist)
COc1cccc(-c2nnc(N)o2)c1	none
COc1cc(NC(=O)Nc2ccc(Cl)c(Cl)c2)c(C(=O)O)cc1OC	TRPV1 potentiator inconclusive
O=C(Nc1ncc(Cc2ccccc2)s1)c1cccs1	VP16 counter inconclusive, TRPV1 agonist inconclusive
O=C(NC(=S)Nc1ccc(CN2CCOCC2)cc1)c1ccc([N+](=O)[O-])cc1	RORgamma inh 14µM, VP16 counter 10µM
Cc1noc(C)c1CSc1nc2ccccc2c(=O)n1-c1ccc(Cl)cc1	RORgamma inh 11µM (no result: uPA generation)
CCCN(C(=O)CSc1ncccn1)C1CCS(=O)(=O)C1 (stereo not drawn)	none (no result: TRPV1 potentiator, RORgamma inh, VP16 counter, TRPV1 agonist)
FC(F)Oc1ccc(NC(=S)NC2CCSc3ccccc32)cc1 (stereo not drawn)	none
COc1ccc(-c2ccc(-c3noc(-c4cccc(OC)c4)n3)c(OC)n2)cc1	RORgamma inh 0.355µM, VP16 counter inconclusive
CC(=O)n1cc(C(C[N+](=O)[O-])SCCN)c2ccccc21 (stereo not drawn)	RORgamma inh 13µM, VP16 counter inconclusive
C=CCn1c(C)cc(C(=O)CN2C(=O)c3ccccc3S2(=O)=O)c1C	none (no result: RORgamma inh, VP16 counter)
COc1ccc(/C=N/Nc2nc3ccccc3[nH]2)c(OC)c1OC	RORgamma inh 13µM (no result: TRPV1 potentiator, TRPV1 agonist)
Cc1ccc(Oc2nnc(-c3cccs3)c3ccccc23)cc1C	VP16 counter inconclusive
CC(=O)c1cccc(N=c2scc(-c3ccc(S(=O)(=O)N4CCOCC4)cc3)n2CCO)c1	RORgamma inh inconclusive, VP16 counter 2µM
Cc1ccc(CC(=O)N2CCN(c3ccc([N+](=O)[O-])cc3)CC2)cc1	RORgamma inh inconclusive, VP16 counter 35µM, TRPV1 agonist inconclusive
Cc1ccc2oc(-c3cccc(N)c3)nc2c1	RORgamma inh 11µM, VP16 counter inconclusive
COc1cccc2sc(Nc3nnc(-c4cccs4)o3)nc12	RORgamma inh 1.4µM, VP16 counter 2µM
Cc1ccc(Oc2ccc(C(=O)NCc3ccncc3)cc2)cc1	VP16 counter inconclusive, TRPV1 agonist inconclusive
CCCCCCC(=O)N1C/C=C\C(c2ccc(OC)cc2)N(Cc2ccc(F)cc2)C(=O)C1Cc1ccccc1 (stereo not drawn)	VP16 counter inconclusive (no result: uPA generation, TRPV1 potentiator, TRPV1 agonist)
COc1ccc(-c2cn(Cc3ccc4c(c3)C(=O)c3ccccc3C4=O)nn2)cc1	none
COc1ccccc1NC(=S)NC(C)C(c1cccs1)N1CCOCC1 (stereo not drawn)	RORgamma inh 13µM, VP16 counter inconclusive
O=C(CSc1nc(-c2ccccc2)nc2ccccc12)Nc1nccs1	RORgamma inh 11.2µM, VP16 counter inconclusive
